The values that follow come from the supplement of paper PMC8253809.

Structures are written as SMILES.

The test system of the assay is SUDIPGVI (diffuse intrinsic pontine glioma line)
In words: growth inhibition (% activity, log2 RLU normalised to DMSO / staurosporine); higher = more growth inhibition. The note with it: 33 µM. The method, boiled down: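 Approved drugs were tested in triplicate at a single final concentration of about 33 μM for 7 days at 37 °C, 5% CO2, on pHGG cell lines and H9-derived neural stem cells. Readout was CellTiter-Glo luminescence, log2-transformed and scaled per plate to % activity between solvent and positive control wells. The median over replicates gives the growth-inhibition value.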
As to `C[C@]12C=CC(=O)C=C1CC[C@H]1[C@@H]3C[C@@H](O)[C@](O)(C(=O)CO)[C@@]3(C)C[C@H](O)[C@@]12F`, the growth inhibition worked out at 0.457%.
The same measure for `NCCC(O)(P(=O)(O)O)P(=O)(O)O`: 2.52%.
The same measure for `CCC[C@@H]1C[C@@H](C(=O)N[C@@H]([C@H]2O[C@H](SC)[C@H](OP(=O)(O)O)[C@@H](O)[C@H]2O)[C@H](C)Cl)N(C)C1`: -2.75%.
The same measure for `CC(C)[C@H](N)C(=O)OCC(CO)OCn1cnc2c(=O)[nH]c(N)nc21` (stereo partly specified): -2.51%.
As to `Nc1ccc(S(=O)(=O)Nc2ccccn2)cc1`, the growth inhibition was 1.15%.
The same measure for `CCCCCCCCCCCCCCCCO`: 0.249%; for `CC(CN(C)C)CN1c2ccccc2CCc2ccccc21` (stereo unspecified): 0.808%.
The same measure for `NCCCC[C@H](N[C@@H](CCc1ccccc1)C(=O)O)C(=O)N1CCC[C@H]1C(=O)O`: -1.38%; for `CC(N)C12CC3CC(CC(C3)C1)C2` (stereo unspecified): -0.365%; for `CCCCCN(C)CCC(O)(P(=O)(O)O)P(=O)(O)O`: -0.622%.
The same measure for `CSc1ccc2c(c1)N(CCC1CCCCN1C)c1ccccc1S2` (stereo unspecified): -0.552%; for `CN/C(=N\CCSCc1nc[nH]c1C)NC#N`: 2.38%; for `CN[C@@H]1[C@H](O[C@H]2[C@H](O[C@H]3[C@H](O)[C@@H](O)[C@H](N=C(N)N)[C@@H](O)[C@@H]3N=C(N)N)O[C@@H](C)[C@]2(O)C=O)O[C@@H](CO)[C@H](O)[C@H]1O`: -0.665%.
Take `COc1cc2c(cc1O)CC[C@@H]1[C@@H]2CC[C@]2(C)[C@@H](O)CC[C@@H]12`: the growth inhibition is -1.23%.
In the case of `CC(C)C[C@H](NC(=O)[C@H](O)[C@H](N)Cc1ccccc1)C(=O)O`, the growth inhibition was determined as 0.754%.
The same measure for `CC=CC1=C(C(=O)O)N2C(=O)[C@@H](NC(=O)[C@H](N)c3ccc(O)cc3)[C@H]2SC1`: 0.277%.
